The values below come from PubChem BioAssay (NCI).

Among the test systems are HCT-15 colon; HT29 colon; SNB-75 CNS; SNB-19 CNS; U251 CNS; PC-3 prostate; SK-MEL-5 melanoma; UACC-62 melanoma; LOX IMVI melanoma; SK-MEL-28 melanoma; SN12C renal; UO-31 renal; TK-10 renal; ACHN renal; CAKI-1 renal; A498 renal; CCRF-CEM leukemia; MOLT-4 leukemia; SK-MEL-2 melanoma; EKVX NSCLC.
Assay in all cases: NCI-60 one-dose screen, 48 h (100 = growth as untreated, 0 = no growth, -100 = all killed)
What all share (details): 10 µM unless noted

The panel holds about 83,000 compounds, 20% with a hit somewhere; the sample as a whole holds those more often.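 Plates (96-well) were seeded with cells, treated with compound at one concentration, and incubated for 48 hours before percent growth was determined.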 A number with no mark means an inactive call. Calls of active or inactive are those of the source. The calls were made as follows: active = growth percent below 10; inactive = the rest.

`COc1ccc2nc3cc(Cl)ccc3c(N3CCN(c4nccc(Nc5ccccc5)n4)CC3)c2c1`: the growth is 33.8% in the assay with HCT-15 colon; 54% with HT29 colon; 52.8% with SNB-75 CNS; 85.2% in the assay with SNB-19 CNS; 58.5% in the assay on U251 CNS; 55.9% in the assay on PC-3 prostate. Moreover, the growth in the assay on SK-MEL-5 melanoma is 80.4%; with UACC-62 melanoma it was 78.9%; with LOX IMVI melanoma it was 44.3%; in the assay with SK-MEL-28 melanoma it was 83.5%; in the assay on SN12C renal, 62%; in the assay with UO-31 renal, 43.7%. The growth in the assay on TK-10 renal was 65.6%; in the assay on ACHN renal it was 52.1%; in the assay with CAKI-1 renal it was 51.2%; with A498 renal, 16.6%; in the assay on CCRF-CEM leukemia, 7.71% (active); with MOLT-4 leukemia it was 5.37% (active).

Regarding `CC/C(Cc1ccccc1)=C(\c1ccc(OCCN2CCCC2)cc1)c1ccc(OC(C)=O)cc1`, the growth in the assay on HCT-15 colon is 60.5%; in the assay on HT29 colon it was 24.4%; in the assay with SNB-75 CNS, 57.8%; in the assay on SNB-19 CNS, 105%; with U251 CNS, 57.2%; with PC-3 prostate, 79.5%. Further, the growth in the assay with SK-MEL-5 melanoma was 69.6%; in the assay with UACC-62 melanoma, 43.9%; in the assay on SK-MEL-28 melanoma it was 21%; in the assay on SK-MEL-2 melanoma it was 104%; in the assay on EKVX NSCLC, 80.3%; in the assay on SN12C renal, 83.4%. In addition, the growth in the assay on UO-31 renal is 72.3%; with TK-10 renal it was 88.7%; with ACHN renal it was 89.7%; in the assay with CAKI-1 renal it was 86.6%; in the assay with A498 renal it was 87.9%; with CCRF-CEM leukemia, 88.1%. Besides, the growth in the assay with MOLT-4 leukemia was 55.2%.

Take `CC1=C(NCCN2CCCC2)C(=O)c2c(OCc3ccc(F)c(Cl)c3)cccc2C1=O`: the growth in the assay with HCT-15 colon is 49.1%; in the assay on HT29 colon it was 20.5%; with SNB-75 CNS it was 69.9%; in the assay on SNB-19 CNS it was 93%; in the assay on U251 CNS, 57.8%; with PC-3 prostate it was 60.3%. Moreover, the growth with SK-MEL-5 melanoma is 59%; in the assay on UACC-62 melanoma, 91.7%; in the assay on LOX IMVI melanoma it was 12.9%; with SK-MEL-28 melanoma, -53.4% (active); with SN12C renal, 71.2%; in the assay on UO-31 renal it was 42.8%. The growth in the assay on TK-10 renal was 69.1%; in the assay on ACHN renal it was 83.8%; in the assay on CAKI-1 renal, 50.2%; in the assay on A498 renal it was 38.7%; with CCRF-CEM leukemia, 40.6%; with MOLT-4 leukemia it was 44.3%.

For the compound `COc1ccc2nc3cc(Cl)ccc3c(N3CCN(c4nccc(Nc5ccc(Cl)cc5)n4)CC3)c2c1`, the growth in the assay with HCT-15 colon is 56.5%; with HT29 colon, 69.7%; in the assay on SNB-75 CNS it was 51.4%; in the assay with SNB-19 CNS, 92%; in the assay with U251 CNS, 62.1%; in the assay with PC-3 prostate, 40.3%. Further, the growth in the assay with SK-MEL-5 melanoma was 86.7%; with UACC-62 melanoma it was 81.6%; with LOX IMVI melanoma, 61.9%; with SK-MEL-28 melanoma it was 81.8%; with SN12C renal it was 74%; with UO-31 renal it was 54.8%. Also, the growth with TK-10 renal was 55.8%; in the assay with ACHN renal it was 58.2%; in the assay with CAKI-1 renal it was 46.4%; with CCRF-CEM leukemia it was 5.59% (active); with MOLT-4 leukemia it was 3.98% (active).

For the compound `O=C1c2c[n+](Cc3ccccc3)ccc2-c2nc3ccccc3c3ccnc1c23`, the growth is 18.6% in the assay on HCT-15 colon; -25% (active) with HT29 colon; -80.7% (active) in the assay with SNB-75 CNS; -72.2% (active) with SNB-19 CNS; -77% (active) in the assay on U251 CNS; -7.15% (active) in the assay with PC-3 prostate. For the same compound, the growth is -93.9% (active) with SK-MEL-5 melanoma; -58.5% (active) in the assay on UACC-62 melanoma; -37.1% (active) in the assay on LOX IMVI melanoma; -34.3% (active) with SK-MEL-28 melanoma; -53.6% (active) in the assay on SK-MEL-2 melanoma; -74.2% (active) in the assay with SN12C renal. For the same compound, the growth in the assay with UO-31 renal was -21.8% (active); in the assay on TK-10 renal, -20.2% (active); in the assay with ACHN renal, -13% (active); in the assay on CAKI-1 renal, 13.8%; in the assay with A498 renal it was -56.1% (active); with CCRF-CEM leukemia it was -13.1% (active). In the assay on MOLT-4 leukemia, the growth was -17.2% (active).

As to `C=C1CCC2C3(C)COC(c4ccc(OC)cc4Br)OC3CCC2(C)C1/C=C/C1=CCOC1=O` (stereo not given), the growth in the assay with HCT-15 colon was 65.7%; in the assay on HT29 colon, 75.6%; with SNB-75 CNS, 82.3%; with SNB-19 CNS, 97.4%; in the assay with U251 CNS, 74.7%; with PC-3 prostate it was 47.7%. Besides, the growth in the assay on SK-MEL-5 melanoma was 45.3%; in the assay on UACC-62 melanoma, 61.9%; in the assay on SK-MEL-28 melanoma, 80.2%; in the assay with SK-MEL-2 melanoma, 81.2%; with EKVX NSCLC, 44.2%; with SN12C renal it was 79.8%. Further, the growth was 54.2% in the assay with UO-31 renal; 83.9% with TK-10 renal; 81.1% in the assay on ACHN renal; 74.3% in the assay with CAKI-1 renal; 72.2% in the assay on A498 renal; 55.7% in the assay on MOLT-4 leukemia.

As to `CN(C)CCCC(=O)Nc1ccc(Cn2nnc3c2C(=O)c2nnn(Cc4ccc(NC(=O)CCCN(C)C)cc4)c2C3=O)cc1`, the growth with HCT-15 colon is 94.5%; in the assay with HT29 colon, 10.5%; with SNB-75 CNS it was -94.9% (active); in the assay on SNB-19 CNS it was 82.7%; in the assay on U251 CNS, 90.2%; in the assay on PC-3 prostate, 88.1%. In addition, the growth with SK-MEL-5 melanoma was 50.3%; in the assay on UACC-62 melanoma it was 75.7%; in the assay with LOX IMVI melanoma, 6.92% (active); in the assay with SK-MEL-28 melanoma, 56.5%; in the assay with SN12C renal, -29.4% (active); in the assay on UO-31 renal, 94.5%. In addition, the growth in the assay with TK-10 renal was 116%; in the assay with ACHN renal it was 102%; in the assay on CAKI-1 renal, 91%; in the assay on A498 renal it was 72.9%; in the assay with CCRF-CEM leukemia it was 16.8%; with MOLT-4 leukemia, 11.4%.

For `ClC1=C2NC=NC2n2c(nnc2-c2ccc(Cl)cc2)N1` (stereo not given), the growth is 96.4% in the assay with HCT-15 colon; 91.5% in the assay on HT29 colon; 107% with SNB-75 CNS; 92.7% in the assay on SNB-19 CNS; 89.6% in the assay with U251 CNS; 89.9% in the assay with PC-3 prostate. Moreover, the growth was 96.9% in the assay on SK-MEL-5 melanoma; 92.1% in the assay with UACC-62 melanoma; 102% in the assay with SK-MEL-28 melanoma; 95.8% with SK-MEL-2 melanoma; 105% with EKVX NSCLC; 94.5% in the assay with SN12C renal. The growth with UO-31 renal is 92%; with TK-10 renal, 122%; in the assay on ACHN renal it was 109%; in the assay on CAKI-1 renal it was 98.8%; with A498 renal, 73.1%; in the assay with CCRF-CEM leukemia, 99.9%. Also, in the assay with MOLT-4 leukemia, the growth is 99.6%.

On to `CCCCCCCCCC(=O)Oc1ccc(/C(=C(/C)c2ccccc2)c2ccc(OCCN3CCCC3)cc2)cc1`, for which the growth was -13.4% (active) in the assay on HCT-15 colon; -35.5% (active) with HT29 colon; -11.6% (active) in the assay with SNB-75 CNS; 6.86% (active) in the assay on SNB-19 CNS; -34.3% (active) in the assay on U251 CNS; 15.8% with PC-3 prostate. The growth in the assay on SK-MEL-5 melanoma is -98.5% (active); with UACC-62 melanoma it was -69% (active); in the assay on SK-MEL-28 melanoma, -77.9% (active); with SK-MEL-2 melanoma it was -31.5% (active); in the assay on EKVX NSCLC it was 44.1%; in the assay on SN12C renal, 44.8%. Besides, the growth in the assay with UO-31 renal was 7.66% (active); in the assay with TK-10 renal, 43%; in the assay with ACHN renal, 35.2%; with CAKI-1 renal, 1.34% (active); in the assay on A498 renal, 1.68% (active); with CCRF-CEM leukemia, 13.1%. In the assay on MOLT-4 leukemia, the growth is 2.39% (active).
